# Test results published in the antibiotic and cytotoxicity screens of Wong et al. (2023).
# Hit rate of the full screen: of about 39,000 compounds, about 500 (1.3%) were called active. The entries come from a sample that favours actives as a whole.
# Test system: S. aureus RN4220
# Assay: growth inhibition call (relative growth <= 0.2)
# Details: 50 µM
row,Compound,growth inhibition call
1,CC1=C2CC3C(CC=C4CC(O)CCC43C)C2CCC12OC1CC(C)CNC1C2C (stereo not drawn),inactive
2,CN[C@@H]1[C@@H](O)[C@@H](O[C@@H]2[C@@H](O)[C@H](O[C@H]3O[C@H](CN)CC[C@H]3N)[C@@H](N)C[C@H]2N)OC[C@]1(C)O.CN[C@@H]1[C@@H](O)[C@@H](O[C@@H]2[C@@H](O)[C@H](O[C@H]3O[C@H]([C@@H](C)N)CC[C@H]3N)[C@@H](N)C[C@H]2N)OC[C@]1(C)O.CN[C@@H]1[C@@H](O)[C@@H](O[C@@H]2[C@@H](O)[C@H](O[C@H]3O[C@H]([C@@H](C)NC)CC[C@H]3N)[C@@H](N)C[C@H]2N)OC[C@]1(C)O,inactive
3,CCO[C@H]1[C@H]2CC[C@@H]1NC2,inactive
4,O=C(O)C[C@H]1CC[C@@H]2NC[C@H](O)COC[C@H]2O1,inactive
5,CCCC[C@@H](C)[C@@H](OC(=O)C[C@@H](CC(=O)O)C(=O)O)[C@H](C[C@@H](C)C[C@H](O)CCCC[C@@H](O)C[C@H](O)[C@H](C)N)OC(=O)C[C@@H](CC(=O)O)C(=O)O,inactive
6,Cc1cc2c(C(C)C)c(O)c(O)c(C=O)c2c(O)c1-c1c(C)cc2c(C(C)C)c(O)c(O)c(C=O)c2c1O,inactive
7,COc1cccc2c1C(=O)c1c(O)c3c(c(O)c1C2=O)C[C@@](O)(C(=O)CO)C[C@@H]3O[C@H]1C[C@H](N2CCO[C@H](OC)C2)[C@H](O)[C@H](C)O1,active
8,CC12CCC(O)CC1CCC1C2CC(O)C2(C)C(C3=CC(=O)OC3)CCC12O (stereo not drawn),inactive
9,O=C(O)C=CC(=O)O.c1ccc2nc(N3CCNCC3)ccc2c1,inactive
10,COc1ccc(CN2CCNCC2)c(OC)c1OC.Cl.Cl,inactive
11,OCC(Br)(Br)Br,inactive
12,CCN(CC)S(=O)(=O)c1ccc(Cn2nc(C(=O)Nc3ccc(N4CCCCC4)cc3)c3ccccc32)cc1,inactive
13,CNc1ccc(C(=O)C[C@@H](O)CC[C@@H](C)[C@H]2OC(=O)C[C@@H](O)CC(=O)C[C@@H](O)C[C@@H](O)C[C@@H](O)C[C@@H](O)C[C@@]3(O)C[C@@H](O)[C@H](C(=O)OC)[C@@H](C[C@@H](O[C@@H]4O[C@H](C)[C@@H](O)[C@H](N)[C@@H]4O)\C=C/C=C\C=C/C=C\C=C/C=C\C=C/[C@@H]2C)O3)cc1,inactive
14,CNC1C(O)C(OC2C(N)CC(N)C(OC3OC(C(C)O)C(O)C(O)C3N)C2O)OCC1(C)O (stereo not drawn),active
15,Oc1ccccc1-c1ccccc1O,inactive
16,O=C1C=C2C(=CCO[C@@H]2O)O1,inactive
17,OCCN1CC2(CCN(c3nccs3)C2)C1,inactive
18,NCCc1nnc2n1CCCCC2,inactive
19,CCC(COC(=O)c1cc(OC)c(OC)c(OC)c1)(c1ccccc1)N(C)C.O=C(O)C=CC(=O)O (stereo not drawn),inactive
20,O=[N+]([O-])c1ccc([As](=O)(O)O)cc1,inactive
21,CN1C[C@H](C(=O)N[C@]2(C)O[C@@]3(O)[C@@H]4CCCN4C(=O)[C@H](Cc4ccccc4)N3C2=O)C=C2c3cccc4[nH]cc(c34)C[C@H]21,inactive
22,CC(=O)[O][PbH2][O]C(C)=O,inactive
23,Oc1ccccc1N1CCNCC1,inactive
24,C[C@H]1O[C@H](O[C@H]2[C@H](O)[C@@H](O)[C@@H](O)[C@H](O)[C@@H]2O)[C@@H](N)C[C@@H]1NC(=N)C(=O)O,inactive

row,Compound,growth inhibition call
1,C[C@H]1CN([C@@H](C)CO)C(=O)CCCn2nncc2CO[C@H]1CN(C)C(=O)Oc1ccc2ccccc2c1,inactive
2,CN1C(=O)[C@]23CC4=CC=C[C@H](O)[C@H]4N2C(=O)[C@@]1(CO)SS3,inactive
3,O=C1O[C@H]2CN[C@@H]1C2,inactive
4,CCCCS(=O)(=O)N1C[C@H]2CNC[C@@H]2C1,inactive
5,CN1C(=O)C(O)N=C(c2ccccc2)c2cc(Cl)ccc21 (stereo not drawn),inactive
6,C=CCOC(Cn1ccnc1)c1ccc(Cl)cc1Cl.O=S(=O)(O)O (stereo not drawn),active
7,Cn1ncnc2c(=O)n(C)c(=O)nc1-2,inactive
8,NCCO.NCCO.O[AsH]O[AsH]O (stereo not drawn),inactive
9,O=[N+]([O-])c1cc([As](=O)(O)O)ccc1O,inactive
10,CN(C)C(=S)SSC(=S)N(C)C,active
11,CN(C)C(=O)Oc1ccc[n+](C)c1.[Br-],inactive
12,CN[C@@H]1[C@@H](O)[C@@H](O[C@@H]2[C@H](O)[C@@H](O[C@H]3O[C@H]([C@@H](C)O)[C@@H](O)[C@H](O)[C@H]3N)[C@H](N)C[C@@H]2N)OC[C@]1(C)O,inactive
13,CCC1=C[C@@H]2[C@H](C1)C[C@]2(CN)CC(=O)O,inactive
14,O=C1C=C2C(=CCOC2O)O1 (stereo not drawn),active
15,COC(=O)C(c1ccccc1)C1CCCCN1.Cl (stereo not drawn),inactive
16,c1ccc2sc(C3(N4CCCC4)CCCCC3)cc2c1,inactive
17,[O-][n+]1ccccc1[S][Zn][S]c1cccc[n+]1[O-],active
18,C[C@H](O)[C@@]12[C@H]3CC=C[C@@H]1N2CC3 (stereo partly drawn),inactive
19,C[C@H]1O[C@H](C[N+](C)(C)C)C[C@@H]1O,inactive
20,O=[N+]([O-])C(Br)(CO)CO [listing 2 of 2 here],active
21,CC(C)[C@@H]1NC[C@@H]2CCCN2C1=O,inactive
22,CC[C@@]1(O)C[C@H](O[C@H]2C[C@H](N(C)C)[C@H](O)[C@H](C)O2)c2c(cc3c(c2O)C(=O)c2c(O)ccc(O)c2C3=O)[C@H]1C(=O)OC,inactive
23,CC(C)CC(CN)CC(=O)O (stereo not drawn),inactive
24,C#CCOS(=O)OC1CCCCC1Oc1ccc(C(C)(C)C)cc1 (stereo not drawn),inactive

row,Compound,growth inhibition call
1,CNC(=O)Oc1ccc2c(c1)C1(C)CCN(C)C1N2C.O=S(=O)(O)O (stereo not drawn),inactive
2,CC(=O)[O][Cd][O]C(C)=O,active
3,C[C@@]1(O)[C@H](O)[C@@H](CO)O[C@H]1n1ccc2c(N)ncnc21,inactive
4,C[C@@H](N)Cc1c[nH]c2ccc(O)cc12,inactive
5,Cc1nc2c(=O)n(C)c(=O)nc-2n(C)n1,inactive
6,C=C1[C@@H](C)[C@H]2[C@H](Cc3ccccc3)NC(=O)[C@]23[C@H](OC(C)=O)/C=C/[C@](C)(O)C(=O)[C@@H](C)C/C=C/[C@H]3[C@@H]1O,inactive
7,C=C(CCCCCCCCCCCCCCCC)OOC[C@@H](COP(=O)(ON)O[C@@H]1[C@H](O)[C@H](O)[C@@H](OP(=O)(O)ON)[C@H](OP(=O)(O)ON)[C@H]1O)OOC(=C)CC/C=C/C/C=C/C/C=C/C/C=C/CCCCC (stereo partly drawn),inactive
8,CC1=C(O)C(=O)C=C2C1=CC=C1C2(C)CCC2(C)C3CC(C)(C(=O)O)CCC3(C)CCC12C (stereo not drawn),inactive
9,CC1=CC(=O)c2c(O)cccc2C1=O,active
10,O=C(NCNC(=O)N[C@H]1C(=O)NC(=O)N1CO)N[C@H]1C(=O)NC(=O)N1CO,inactive
11,N[C@@]1(C(=O)O)CC[C@@H](C(=O)O)C1.N[C@]1(C(=O)O)CC[C@H](C(=O)O)C1,inactive
12,CC(=O)NN1Cc2ccccc2C1=N,inactive
13,CC(C)c1cc2c(c(O)c1O)C1(C(=O)O)CCCC(C)(C)C1CC2 (stereo not drawn),inactive
14,O=C1[O][SbH]23[O]C(=O)[C@H]([O]2)[C@H]2[O][SbH]4([O]C(=O)[C@H]([O]4)[C@H]1[O]3)[O]C2=O,active
15,CCNS(=O)(=O)C(F)(F)C(F)(F)C(F)(F)C(F)(F)C(F)(F)C(F)(F)C(F)(F)C(F)(F)F,inactive
16,CN(C)[C@@H]1C(=O)[C@@H](C(N)=O)C(=O)[C@@]2(O)C(=O)[C@H]3C(=O)c4c(O)ccc(Cl)c4[C@@](C)(O)[C@H]3C[C@@H]12,active
17,Cc1cc[n+](C)cc1,inactive
18,O=[N+]([O-])C(Br)(CO)CO [listing 1 of 2 here],active
19,Cc1noc(C)c1CN1CCNCC1,inactive
20,C[C@@H]1CN([C@@H](C)CO)C(=O)CCCn2cc(nn2)CO[C@@H]1CN(C)C(=O)Oc1cccc2ccccc12,inactive
21,CCCCOC(=O)C1=CC(=O)CC(C)(C)O1,inactive
22,Cc1[nH]c2ccc(O)cc2c1CCN,inactive
23,CCCCCCCCCCCCCCCC[n+]1ccccc1.[Cl-],inactive
24,CC(=O)[O][Hg][c]1ccccc1,inactive

row,Compound,growth inhibition call
1,COc1ccc2c(c1)C[C@H](N)C2,inactive
2,CCC1(C2OC(C3OC(O)(CO)C(C)CC3C)CC2C)CCC(C2(C)CCC3(CC(O)C(C)C(C(C)C(OC)C(C)C(=O)[O-])O3)O2)O1.[Na+] (stereo not drawn),active
3,COC(=O)[C@@H](N)CCCNC(N)=N[N+](=O)[O-],inactive
4,Cl.Oc1noc2c1CCNC2,inactive
5,O=C(O)C(Cl)Cl.[NaH],inactive
6,COC(=O)C[C@@H]1CC[C@@H]2NC[C@H](O)COC[C@H]2O1,inactive
7,C[C@@H]1CN([C@H](C)CO)C(=O)CCCn2nncc2CO[C@@H]1CN(C)C(=O)Oc1ccc2ccccc2c1,inactive
8,CC(=O)OC1CC(OC2C(O)CC(OC3C(O)CC(OC4CCC5(C)C(CCC6C5CC(O)C5(C)C(C7=CC(=O)OC7)CCC65O)C4)OC3C)OC2C)OC(C)C1OC1OC(CO)C(O)C(O)C1O (stereo not drawn),inactive
9,CC1OC(OC2C(O)C(O)C(O)C(O)C2O)C(N)CC1NC(=N)C(=O)O.Cl (stereo not drawn),inactive
10,O=[N+]([O-])c1ccc(N(CCO)CCO)c2c1no[n+]2[O-],active
11,Oc1ccc(Cl)cc1Cc1cc(Cl)ccc1O,inactive
12,O=[N+]([O-])c1cc(O)c(O)c([N+](=O)[O-])c1,inactive
13,CC[C@@H](C(=O)[C@@H](C)[C@@H](O)[C@H](C)[C@@H]1O[C@@H]([C@@H](CC)C(=O)O)CC[C@@H]1C)[C@H]1O[C@]2(C=C[C@@H](O)[C@]3(CC[C@@](C)([C@H]4CC[C@](O)(CC)[C@H](C)O4)O3)O2)[C@H](C)C[C@@H]1C,active
14,CCCCCCCCCc1ccc(O)cc1,inactive
15,CCCC12CNCC(C)(CNC1)C2=O,inactive
16,O=C1[O][SbH]23[O]C(=O)C([O]2)C2[O][SbH]4([O]C(=O)C([O]4)C1[O]3)[O]C2=O,inactive
17,CNCC(=O)c1ccc(O)c(O)c1,inactive
18,c1ccc2cc3c(cc2c1)-c1cccc2cccc-3c12,inactive
19,CN(C)[C@@H]1C(=O)C(C(N)=O)=C(O)[C@@]2(O)C(O)=C3C(=O)c4c(O)cccc4[C@](C)(O)[C@H]3C[C@@H]12,active
20,O=C([O-])Cc1ccccc1.[Na+],inactive
21,CCCC(=O)c1c(O)[nH]c(=O)[nH]c1=O,inactive
